# High-throughput results as filed in PubChem BioAssay.
# PfM18AAP inh: PfM18AAP inhibitors, malaria aminopeptidase, primary screen, biochemical, QFRET, recombinant enzyme. H-Glu-NHMec fluorogenic cleavage. inhibition, % at 7.35 µM. 1.2% of 290,000 active;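 active = inhibition above the campaign mean inhibition over all tested compounds plus 3 SD, cut at about 28% in these data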;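 also: 0% = plate median of test compound wells and 100% = 2 mM ZnCl2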
# ALR H2O2 inh: inhibitors of human ALR sulfhydryl oxidase, primary screen, biochemical, H2O2 detection, HRP-luminol luminescence, single point; inhibition, % (concentration not given with the values); 3.8% of 290,000 active; FAD-linked sulfhydryl oxidase ALR (Homo sapiens), P55789; purified ALR, DTT oxidation; AID 485317, 2010;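 active = mean replicate inhibition above about 79%, with every replicate also reaching it, limit read from the data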
# CendR NRP1 mod: modulators of CendR peptide binding to NRP-1, primary screen, biochemical, fluorescence polarization, uHTS | FAM-RPARPAR peptide binding to NRP-1 | inhibition, % at 25 µM | 0.85% of 360,000 active;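 active = inhibition or corrected inhibition above about 18%, plus a signal ratio from 0.5 to 1.5, limit read from the data, passing the limit was not always enough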
# APOBEC3G inh: APOBEC3G DNA deaminase inhibitors, primary screen, biochemical, fluorescence, single-stranded DNA substrate, uHTS. recombinant A3G, ssDNA deamination FAM/TAMRA fluorescence. 0.28% of 330,000 active. inhibition, % at 20 µM. DNA dC->dU-editing enzyme APOBEC-3G (Homo sapiens), Q9HC16;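 active = inhibition of at least 40% at 20 µM, with no more than 30% in the related APOBEC3A deaminase screen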;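 also: plate controls were DMSO wells with A3G for no effect and wells lacking A3G enzyme for full effect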
# Target sequence (Q9HC16 whole entry, looked up): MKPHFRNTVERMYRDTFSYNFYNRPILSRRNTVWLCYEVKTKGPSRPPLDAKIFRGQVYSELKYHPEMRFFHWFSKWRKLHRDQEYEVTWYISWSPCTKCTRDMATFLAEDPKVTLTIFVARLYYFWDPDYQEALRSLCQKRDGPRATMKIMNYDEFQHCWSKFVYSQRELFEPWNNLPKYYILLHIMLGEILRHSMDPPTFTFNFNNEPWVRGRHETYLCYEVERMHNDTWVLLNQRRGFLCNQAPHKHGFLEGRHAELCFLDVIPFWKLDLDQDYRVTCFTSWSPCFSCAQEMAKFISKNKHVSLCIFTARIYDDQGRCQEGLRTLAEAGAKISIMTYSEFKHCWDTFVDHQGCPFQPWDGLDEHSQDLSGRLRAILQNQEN
# A3A deaminase: APOBEC3A ssDNA deaminase inhibitors, primary screen, selectivity assay for APOBEC3G inhibitor project, biochemical, FAM/TAMRA oligo cleavage fluorescence | DNA dC->dU-editing enzyme APOBEC-3A (Homo sapiens), P31941 | recombinant A3A, FAM/TAMRA ssDNA deamination fluorescence | inhibition, % at 20 µM | 0.41% of 330,000 active | AID 493011, 2011;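 active = at least 40% inhibition at 20 µM here, with at most 30% in a related deaminase screen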;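 also: plate controls were A3A with DMSO for no effect and wells lacking A3A enzyme for full effect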
# Target sequence (P31941 whole entry, looked up): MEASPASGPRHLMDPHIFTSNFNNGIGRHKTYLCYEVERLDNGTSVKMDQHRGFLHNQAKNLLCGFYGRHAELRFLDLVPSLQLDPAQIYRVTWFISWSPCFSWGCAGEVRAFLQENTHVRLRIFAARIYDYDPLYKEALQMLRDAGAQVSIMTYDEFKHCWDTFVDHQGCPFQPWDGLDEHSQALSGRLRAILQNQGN
# CR mimetic SO: reduction of superoxide in aged yeast, primary screen, HTS; S. cerevisiae aged cells, superoxide DHE fluorescence; hits give low values; superoxide response (% of plate mean), % at 10 µM; 0.18% of 330,000 active; AID 2690, 2010;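 active = superoxide response under a set limit, about three screen SD below normal, cut at about 65% in these data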;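 also: yeast aged for seven days with compound at 30 °C before DHE staining; 100% = average MFI of all compound-treated wells on the plate with controls excluded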
# APOBEC3A confirm: APOBEC3A deaminase inhibitors, retest, confirmation, selectivity assay for APOBEC3G inhibitor project, biochemical, single concentration, fluorescence readout; shares compounds with A3A deaminase; 63% of 1,400 active; recombinant A3A, ssDNA deaminase UDG fluorescence assay; AID 493151, 2011; inhibition, % at 20 µM;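 active = inhibition reaching a set limit, 80% of the first screen's cutoff, at 20 µM in any replicate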;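 also: plate controls were DMSO wells with A3A for no effect and wells lacking A3A enzyme for full effect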
# UDG ctr A3A: E. coli UDG inhibitors, confirmation, counter-screen for APOBEC3A inhibitor project, biochemical, single concentration, fluorescence, FAM/TAMRA oligo; AID 504714, 2011; UDG counterscreen, FAM/TAMRA uracil oligo fluorescence; inhibition, % at 20 µM; shares compounds with A3A deaminase; 1,000 tested, under 10 active; call rule not given here
# * hit, by the source's call; . = no result given. In the library only some 5.2% were active in any assay of this set; here they are far more common.
SMILES,PfM18AAP inh,ALR H2O2 inh,CendR NRP1 mod,APOBEC3G inh,A3A deaminase,CR mimetic SO,APOBEC3A confirm,UDG ctr A3A
COC(=O)CCC(=O)OC1(C)C(=O)C=C2C=C(C3CC3)N(CCc3c[nH]c4ccccc34)C=C2C1=O (stereo not given),.,.,0,-8,-1,92,.,.
CS/C(N)=N/N=C/c1c(O)ccc2ccccc12,15,.,-2,23,58*,103,27,.
CN(C(=O)/C=C/c1ccco1)c1ccccc1C(=O)O,5,12,-5,10,44*,97,22*,-2
C[n+]1cccc(/C=N/NC(=O)CC23CC4CC(CC(C4)C2)C3)c1,2,0,-4,16,45*,83,67*,0
O=C(O)c1cccc(-c2ccc(/C=C3/SC(=Nc4ccccc4)N(Cc4cccnc4)C3=O)o2)c1,6,1,-67,20,52*,106,33*,2
COc1cc(O)c2c(=O)c3c(O[C@H]4O[C@@H](CO)[C@H](O)[C@@H](O)[C@@H]4O)ccc(O)c3oc2c1,.,39,-7,0,3,91,.,.
CC1(c2nnc(Cc3ccccc3)o2)CC(c2ccccc2)=NO1 (stereo not given),.,5,22,-10,-3,101,.,.
COc1ccc(C(=S)N2CCCC2)cc1Br,0,4,8,-3,-8,93,.,.
CC(C)C(NC(=O)c1ccccc1F)C(=O)NCc1ccc(F)cc1 (stereo not given),-12,-5,-4,3,40*,115,13,.
Cc1ccc(CNS(=O)(=O)c2c(C)n(C)c(=O)n(C)c2=O)cc1,-14,3,13,-1,0,95,.,.
O=C1ON=C(c2ccccc2[N+](=O)[O-])/C1=C/c1cccc([N+](=O)[O-])c1O,.,-7,-19,17,57*,100,83*,-1
Cc1cccnc1NC(=O)CN1C(=O)COc2ccc(Cl)cc21,-11,.,5,17,69*,88,59*,-1
O=C(CNC(=O)OCc1ccccc1)Nc1ccc(F)cc1,.,0,4,20,67*,118,70*,1
N/C(=N/OC(=O)c1cccc([N+](=O)[O-])c1)c1cccc([N+](=O)[O-])c1,-1,-3,0,-4,47*,102,7,5
CCCc1[nH]n(-c2nc3ccccc3s2)c(=O)c1C=NCCN1CCOCC1,-1,-5,-9,-7,0,106,.,.
Cc1n(-c2ccccc2)c2ccc(Cl)cc2[n+]1CCO,-5,6,7,16,50*,98,75*,-2
CC[n+]1c(/C=C/c2ccc(OC(C)=O)c(OC)c2)ccc2ccccc21,3,57,10,20,53*,104,58*,.
Cc1ccc(OCC(=O)Nc2nnc(S(=O)(=O)N3CCC(C)CC3)s2)cc1,10,-6,-21,21,43*,126,20,.
CCOC(=O)N1CCc2c(sc(NC(=O)c3ccc(S(=O)(=O)N4CCCC4)cc3)c2C#N)C1,6,59,-95,-18,-5,113,.,.
O=C(Nc1ccc([N+](=O)[O-])cc1)c1ccccc1,-11,-10,5,-9,-1,100,.,.
Cc1ccc(CNC(=O)CN(C)S(=O)(=O)c2cccc3nsnc23)cc1,5,-5,2,10,2,94,.,.
COc1ccc(/C=N/NC(=O)c2cc[n+]([O-])cc2)cc1,-6,.,-5,-8,-3,92,.,.
O=C(Nc1ccc(Br)cc1)c1cccc(-n2cnnn2)c1,5,0,0,-2,51*,99,-5,2
COc1ccccc1CNC(=O)C(CCSC)NS(=O)(=O)c1ccc2c(c1)oc(=O)n2C (stereo not given),1,.,-6,-7,-6,114,.,.
CCCN1CCN(CCCNC(=O)c2ccc3c(Cl)c4c(nc3c2)CCCC4)CC1,-1,44,3,-2,-2,92,.,.
SMILES,PfM18AAP inh,ALR H2O2 inh,CendR NRP1 mod,APOBEC3G inh,A3A deaminase,CR mimetic SO,APOBEC3A confirm,UDG ctr A3A
O=C(NCC(c1ccco1)N1CCOCC1)c1c(F)cccc1F (stereo not given),.,-2,4,-7,43*,92,-2,-3
CCOc1ccc(NC(=O)C(c2ccccn2)N(C(=O)CCl)c2ccc(F)cc2)cc1 (stereo not given),3,-2,7,.,.,105,.,.
CC(C)C1NCCc2c1sc1ccccc21 (stereo not given),.,-6,8,-4,0,91,.,.
COc1ccc(NC(C)=[N+](C)CCNS(=O)(=O)c2ccc(Cl)cc2)cc1,1,7,0,14,46*,97,29,.
CCOC(=O)c1[nH]c2ccc(OC)cc2c1NC(=O)CCN1CCC(C)CC1,-2,-10,.,14,49*,120,22,.
CC(C)c1ccc(C2(C)NC(=O)N(CC(=O)N3CCN(C(=O)c4cccs4)CC3)C2=O)cc1 (stereo not given),.,-2,-3,-4,48*,88,6,1
CCOC(=O)C1=C(C)N=C2SC(C(=O)OC)=CC(=O)N2C1c1ccc(F)cc1 (stereo not given),5,-2,-13,-9,54*,94,-1,-3
Cc1ccc(-n2nnc(-c3nccs3)n2)cc1,-3,.,-2,-5,2,101,.,.
Oc1c(Br)cc(Br)cc1/C=N/n1c(-c2ccccc2)n[nH]c1=S,15,.,-61,27,-5,97,.,.
CCSCCNC(=O)c1cc(-n2cnnc2)ccc1Cl,-6,-4,-1,25,60*,70,60*,2
Cc1ccc(S(=O)(=O)Cc2ccc(C(=O)N3CCc4ccccc4C3)o2)cc1,-1,71,-13,11,41*,113,34*,-3
Cc1cc(SCC(=O)O)nc2ccccc12,-9,-10,6,4,-6,100,.,.
